According to PubChem BioAssay AID1745848 (National Center for Advancing Translational Sciences (NCATS), 2022):
The whole screen tested about 2,100 compounds, of which about 940 (45%) were called active. Not shown: some 48% with an inconclusive outcome. The set was probably picked from earlier hits. The list shows a part of the results. Values without a mark were called inactive. Calls follow the shape of the dose curve; as a rule, active = well fitted inhibition curve with a large enough effect; inconclusive = small, poorly fitted or top-dose-only effect; inactive = no such curve, though single readings can be large or run the other way.

Assay: Confirmatory qHTS for Inhibitors of ATXN expression; also: nearly all actives have a fitted effect of over 65% in size;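 as to activity change, negative = inhibition: 0% = DMSO vehicle wells and -100% = medium-only wells without cells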
Conditions: ATXN2-luciferase reporter cells, luminescence, 24 h; series mostly up to 57.5 µM; activity change, negative = inhibition: at the top concentration
Excerpt: PI: Daniel Scoles Ph.D. University of Utah School of Medicine, Salt Lake City, Utah MLPCN Grant: NS073009 Spinocerebellar ataxia type 2 (SCA2) is a multisystem neurodegenerative disease caused by a dominantly acting mutation leading to expansion of a polyQ domain in the ataxin-2 protein (ATXN2). SCA2 patients develop progressive ataxia and later lose function in other neuronal systems. Prominent parkinsonian signs develop in some patients. Like many neurodegenerative disorders, no symptomatic or disease-modifying treatments are known. The primary objective of the proposed research is to identify compounds inhibiting ATXN2 expression and to test them for efficacy in SCA2 mouse models. We have developed a cell-based assay paired with an in vivo mouse model using identical luciferase expression constructs. This approach takes advantage of an ATXN2-luciferase transgene, with the luciferase gene flanked by the upstream and downstream portions of the ATXN2 gene. Here we describe a 5-7 dose quantitative high thoroughput screen (qHTS) for compounds lowering ATXN2 expression. We screened the NIH Molecular Libraries Small Molecule Repository (MLSMR) and NCGC's mechanistically annotated (MIPE) and drug repurposing (NPC) collections of compounds for lowering expression of an ATXN2-luciferase reporter in HEK-293 cells. The assay is a multiplexed cell viability assay to ensure target reduction in the absence of cytotoxicity. Secondary qHTS assays included a CMV-luciferase reporter expressed in HEK-293 cells as well as a biochemical assay using recombinant luciferase to detect inhibitors of the reporter enzyme. Compounds that inhibit ATXN2 expression but is not cytotoxic were selected for confirmatory and secondary screens.
PROTOCOL TABLE (as described by Inglese J, Shamu CE and Guy RK. 2007) SEQUENCE No. (e.g., 1, 2, 3, etc.); PARAMETER (e.g., Cells, Incubation, Reagent, etc.); VALUE; DESCRIPTION. 1; Cells; 4 uL; white, solid bottom, 1536-well Greiner assay plate. 2; Incubation; 2 hr; 37 degree C in 5% humidified CO2. 3; Compounds; 23 nL; Kalypsis pintool (Wako USA) equipped with a 1536-well pin head. 4; Incubation; 24 hr; 37 degree C in 5% humidified CO2. 5; Reagent; 1 uL; Gly-Phe-7-Amino-4-trifluoromethylcoumarin. 6; Incubation; 30 min; 37 degree C in 5% humidified CO2. 7; Detection; Fluorescence; ViewLux plate reader (PerkinElmer). 8; Reagent; 3 uL; SteadyGlo luciferase solution (Promega). 9; Incubation; 5 min; room temperature. 10; Detection; Luminescence; ViewLux plate reader (PerkinElmer). NOTES (numbers refer to Sequence numbers above) 1. […] expressing ATXN2-luciferase reporter were suspended in phenol-red free DMEM and dispensed in assay plates using a Multidrop Combi dispenser (Thermo Fisher Scientific). Wells containing medium only were plated on each plate, and values were used to normalize (100% inhibition) in the luciferase and CellTiter-Fluor assays. 2. Assay plates were incubated. Evaporation was prevented by covering assay plates with metal lids containing holes to allow gas diffusion. 3. Compounds were added in a dose response manner with the final concentrations of 57, 11.4, 2.28, 0.46, 0.091, 0.018, 0.0037 uM. Vehicle-only plates, with DMSO being pin-transferred to columns 5-48, were inserted uniformly at the beginning and the end of each library to monitor and record any shifts in assay performance. 5. 125 uM Gly-Phe-7-Amino-4-trifluoromethylcoumarin (MP Biomedicals) working concentration was used at a final concentration of 25 uM. 7. To assess cell viability; the assay plates were read using the ViewLux high-throughput CCD imager (PerkinElmer), wherein single end-point fluorescence measurement was acquired (excitation 405/10; emission 540/25 nm). 8. Detection reagent SteadyGlo Luciferase (Promega) was added to the assay plate. 10. Luminescence is then measured on the ViewLux imager equipped with a clear emission filter using a 2 sec exposure. […]
Potency is read from the fitted curve at half-maximal effect.

Row | SMILES | Potency | activity change, negative = inhibition
1 | CC(=O)OC1CC2(O)C3CCC4CC(O)CCC4(C)C3CCC2(C)C1C1=CC(=O)OC1 (centres undefined) | 0.316 µM (active) | –
2 | Cc1cc(N(CCCl)CCCl)ccc1C=NNC(=O)c1cccnc1 | 1.58 µM (active) | –
3 | C[C@]12CC[C@H](O)C[C@H]1CC[C@@H]1[C@@H]2CC[C@]2(C)[C@@H](C3=CC(=O)OC3)CC[C@]12O | 0.282 µM (active) | –
4 | CCCCN=C[C@]12CCC(O)CC1(O)CCC1[C@@H]2CC[C@]2(C)[C@H](C3C=CC(=O)O3)CCC12O (some centres undefined) | 0.631 µM (active) | –
5 | CNC(=O)Nc1ccc(C(=O)N/N=C\C23CC[C@@H](O)CC2(O)CC[C@@H]2[C@@H]3CCC3(C)C(C4=CC(=O)OC4)CCC23O)cc1 (some centres undefined) | 25.1 µM (active) | –
6 | O=C(NN=Cc1ccc(N(CCCl)CCCl)cc1)c1cc(=O)[nH]c(=O)[nH]1 | 3.16 µM (active) | –
7 | CCC(C)(O)C(=O)OC1C(=O)OC2CC3C(C)=CC(=O)C(O)C3(C)C3C4(O)OCC23C1C(C)C4O (centres undefined) | 0.251 µM (active) | –
8 | C[C@]12CC[C@H](O)C[C@H]1CC[C@@H]1C2CC[C@]2(C)[C@@H](C3=CC(=O)OC3)[C@@H](O)C[C@]12O (some centres undefined) | 0.355 µM (active) | –
9 | COC1C(O)C(C)OC(OC2C(Oc3cccc4c(O)c5c(=O)oc6ccc(C)c7c(=O)oc(c34)c5c67)OC(C)C(O)C2O)C1O (centres undefined) | – | -5.87% [at 11.5 µM]
10 | COc1ccc(CCNCc2ccc(F)cc2)cc1OC | – | -6.67% [at 11.5 µM]
11 | Cc1cccc(C)c1-n1nnnc1C(c1cc2ccccc2o1)N1CCC(n2c(=O)[nH]c3ccccc32)CC1 (centres undefined) | 3.16 µM (active) | –
12 | N#Cc1ncc(N=Cc2ccc(N(CCCl)CCCl)cc2)s1 | 2 µM (active) | –
13 | c1ccc2sc(N3CCNCC3)nc2c1 | – | -24.4%
14 | O=C1NC2C(=CC(O)C(O)C2O)c2cc3c(cc21)OCO3 (centres undefined) | 0.199 µM (active) | –
15 | CN1C2CCC1/C(=C/c1ccccn1)C(=O)/C2=C\c1ccccn1 | 0.398 µM (active) | –
16 | CCCCc1ccc2[nH]cc(CCN)c2c1 | 3.16 µM (active) | –
17 | COc1cccc(C(c2nnnn2-c2ccc3c(c2)OCCO3)N2CCC(n3c(=O)[nH]c4ccccc43)CC2)c1OC (centres undefined) | 3.55 µM (active) | –

Row | SMILES | Potency | activity change, negative = inhibition
18 | Cc1ccc(N2C(=O)NC(=O)/C(=C/C=C/c3ccco3)C2=O)cc1 | 2.82 µM (active) | –
19 | CC[C@@]1(O)C(=O)OCc2c1cc1n(c2=O)Cc2cc3c(NC(=O)CN)cccc3nc2-1 | 0.112 µM (active) | –
20 | C[C@H]1CCC[C@H](O)CCCCCc2cc(O)cc(O)c2C(=O)O1 | 3.16 µM (active) | –
21 | CC1CC(C)CC(C)C(O)C(C#N)=CC=CCC(C2CCCC2C(=O)O)OC(=O)CC(O)C(C)C1 (centres undefined) | 0.501 µM (active) | –
22 | C[C@H]1[C@@H](OS(=O)(=O)O)C[C@@H]2C[C@H]([C@@H](O)c3cc(=O)[nH]c(=O)[nH]3)NC3=NC[C@H]1N32 | 7.94 µM (active) | –
23 | CC(=O)O[C@H]1[C@H]2O[C@]23[C@@H]2CC[C@]4(O)C[C@@H](O)CC[C@]4(C)C2CC[C@]3(C)[C@H]1c1ccc(=O)oc1 (some centres undefined) | 0.0398 µM (active) | –
24 | O=[N+]([O-])c1oc2ccc3ccccc3c2c1CCO | 14.1 µM (active) | –
25 | CC12CCC3C(CCC4(O)CC(O)CCC34C=NO)C1(O)CCC2C1=COC(=O)C1 (centres undefined) | 0.282 µM (active) | –
26 | COc1ccc(O)c2c(=O)c3c(OC)cc4c(c3oc12)C1C=COC1O4 (centres undefined) | 2 µM (active) | –
27 | C1=NCCc2c1[nH]c1ccccc21 | 3.16 µM (active) | –
28 | COC(=O)C(O)(c1ccc(NC(=S)NC(=O)c2ccc(Cl)cc2Cl)c(C)c1)C(F)(F)F (centres undefined) | – | -8.26% [at 11.5 µM]
29 | COc1ccc(C[C@H]2NC[C@H](O)[C@H]2OC(C)=O)cc1 | 0.0282 µM (active) | –
30 | O=c1[nH]c2ccccc2n1C1CCN(C(CCc2ccccc2)c2nnnn2C2CCCC2)CC1 (centres undefined) | 22.4 µM (active) | –
31 | C[C@@H]1C[C@@H]([C@H](O)CC2CC(=O)NC(=O)C2)C(=O)[C@@H](C)C1 | 1.26 µM (active) | –
32 | CCC1(OC(=O)CN)C(=O)OCc2c1cc1n(c2=O)Cc2cc3ccccc3nc2-1 (centres undefined) | 0.0398 µM (active) | –
33 | CN1C(=O)NC(=O)/C(=C\C=C\c2ccccc2[N+](=O)[O-])C1=O | 11.2 µM (active) | –
34 | COC1C(O)C(C)OC(OC2CCC3(C)C(CCC4C3C(O)CC3(C)C(C5=CC(=O)OC5)CCC43O)C2)C1O (centres undefined) | 0.316 µM (active) | –
